Reference: PubChem BioAssay
Inconclusive results are not listed. Calls of active or inactive are those of the source.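 Rule for the calls, unless noted: active = binding below the plate cutoff, the plate median minus 3 SD, with a reading above zero; inconclusive = below the plate cutoff but reading exactly zero; inactive = the rest.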

Assays:
[1] = yeast TOR pathway RPL19A-GFP modulators, primary screen, cell-based, S. cerevisiae, multiplex flow cytometry (AID 1862; in the data active = percent of DMSO control GFP below about 86%;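 note: lower values mimic rapamycin by blocking the RPL19A rise seen in DMSO cells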); details: S. cerevisiae RPL19A-GFP strain, flow cytometry fluorescence, 3 h; at 10 µM; stronger effect = lower value
[2] = modulators of MEP2-GFP levels in yeast, primary screen, S. cerevisiae, multiplex flow cytometry (AID 1867;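 active = GFP response, as percent of the DMSO control, above the screen-wide mean plus 3 SD, about 139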;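 note: median GFP channel fluorescence of barcode-gated MEP2-GFP cells measured by flow cytometry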); details: S. cerevisiae MEP2-GFP strain, 3 h, at 10 µM, stronger effect = higher value, 100% means same as DMSO wells
[3] = modulators of CIT2-GFP expression in yeast, primary screen, S. cerevisiae, GFP fusion, multiplex flow cytometry (AID 1870;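 active = percent response above a set limit, the screen-wide mean plus 3 SD, cut at about 130% in these data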;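 note: barcoded CIT2-GFP strain pooled with four other GFP strains with rapamycin as positive control; median GFP fluorescence per well over plate mean of DMSO wells so 100% = DMSO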); details: 3 h, at 10 µM, stronger effect = higher value
[4] = modulators of LAP4-GFP expression in yeast, primary screen, S. cerevisiae, multiplex flow cytometry (AID 1873;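 active = GFP signal, as percent of the solvent control, above the screen mean plus 3 SD, about 149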); details: 3 h, at 10 µM, stronger effect = higher value
[5] = modulators of AGP1-GFP expression in yeast TOR pathway, primary screen, cell-based, multiplex flow cytometry, S. cerevisiae (AID 1887;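 active = GFP signal above the screen-wide mean plus 3 SD, that is over about 124.5% of the solvent control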;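 note: AGP1-GFP fusion strain of S. cerevisiae within a five-strain barcoded multiplex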); details: 3 h, at 10 µM, stronger effect = higher value
[6] = inhibitors of CD8+ T cell-vesicle binding, pilot screen, LFA-1/ICAM-1 modulator project, MLPCN validation set, flow cytometry (AID 2523;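 active = response below a set limit, under 55% cells CD8-positive and vesicle-bound, and CD8 cells' 90th-percentile brightness under 279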;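 for vesicle binding response: mean PE anti-B7-1 fluorescence of CD8+ cells relative to row control; 100% = QL9-loaded vesicles with DMSO vehicle in the same plate row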); details: 2C mouse CD8+ T cells, at 7 µM, stronger effect = lower value; double positive events: measured here: CD8+/vesicle+ event percentage
[7] = biological target: Integrin beta-1 (Homo sapiens) + Integrin alpha-4 (Homo sapiens) (UniProt P13612+P05556); test: inhibition of HUTS-21 binding to VLA-4, pilot screen, VLA-4 allosteric modulator project, U937 cells, HUTS-21 mAb, flow cytometry, validation set (AID 2674;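 active = inhibition above 50%, about 3 SD of the validation set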;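 note: antibody binding induced by the VLA-4 ligand LDV present at three times its Kd; 0% = LDV ligand with antibody and no compound and 100% = antibody without LDV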); details: HUTS-21 LIBS mAb binding, at 6.7 µM, stronger effect = higher value, binding induced by LDV ligand
[8] = superoxide lowering in aged yeast cells, pilot screen, validation compound set (AID 2706;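 active = superoxide response below 65% of plate, a cut near 3 SD across the whole screen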;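 note: yeast exposed to compound for one week at 30 degrees C before staining; 100% = mean of all compound wells on the same plate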); details: S. cerevisiae aging, superoxide DHE fluorescence; at 10 µM; stronger effect = lower value
[9] = biological target: Beta-adrenergic receptor kinase 1 (Homo sapiens) (UniProt P25098); test: GRK2 binders displacing RNA aptamer, biochemical, validation, human GRK2, bead flow cytometry (AID 488806;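 active = aptamer binding inhibition above 30%, about 3 SD of noise from non-fluorescent compounds; inactive = inhibition at or below 30%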); details: bead-bound GRK2, FAM-aptamer displacement, at 10 µM, stronger effect = higher value
[10] = biological target: Beta-2 adrenergic receptor (Homo sapiens) (UniProt P07550); test: beta2AR agonists driving receptor internalization, pilot screen, cell-based, FAP fluorogen, flow cytometry, validation set (AID 504459;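 active = percent response above 42, roughly 3 SD of non-fluorescent test compounds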;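 note: agonist-driven loss of surface beta2AR via internalization measured by FAP dye flow cytometry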); details: Am2.2-beta2AR cells, FAP surface receptor flow cytometry; at 10 µM; stronger effect = higher value
[11] = biological target: AP-2 complex subunit beta (Homo sapiens) (UniProt P63010); test: inhibitors of arrestin peptide binding to AP2, pilot screen, biochemical, validation set, GST-AP2 beads, flow cytometry (AID 504541;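 active = inhibition above 54%, about 3 SD of non-fluorescent compounds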;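 note: AP2 carries R879A mutation and is captured from E. coli lysate; bead-bound FITC arrestin peptide fluorescence measuring arrestin peptide binding to AP2; 0% = DMSO wells and 100% = excess unlabeled arrestin peptide control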); details: FITC arrestin peptide, at 10 µM, stronger effect = higher value, AP2 beta2 appendage fragment, R879A mutant
[12] = yeast V-ATPase proton transport modulators, S. cerevisiae, pHLuorin, HTS validation (AID 504600; in the data active = response above about 15%;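 note: plate controls were DMSO for no effect and reference compound for full effect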); details: S. cerevisiae pHLuorin cytosolic pH, at 10 µM, stronger effect = higher value
[13] = system: anti-desmoglein-3 scFv antibody binding to human DSG3; test: inhibitors of anti-DSG3 scFv binding to DSG3, pilot screen, biochemical, validation compound set, bead-based, flow cytometry (AID 588368); details: Protein G beads, DSG3-Fc, scFv-GFP binding, at 10 µM, stronger effect = lower value;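 note: signal is the median channel fluorescence of bead-bound GFP antibody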
[14] = inhibitors of fungal efflux pumps CDR1, CDR2, MDR1, pilot screen, validation compound set, multiplex, phenotypic (AID 588506;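 active = efflux inhibition above 0.42, the validation set average plus 4 SD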;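 note: Nile Red retained in cells so higher fluorescence means more efflux inhibition; 0 = negative control wells and 1 = enniatin B 25 µM full block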); details: S. cerevisiae pump-expressing triplex, Nile Red efflux flow cytometry; at 10 µM; stronger effect = higher value; the pumps come from Candida albicans
[15] = biological target: ATP-binding cassette sub-family B member 6 (Homo sapiens) (UniProt Q9NP58); test: ABCB6 transporter inhibitors, pilot screen, K562-ABCB6 cells, flow cytometry, validation set (AID 588550;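 active = inhibition above the screen-wide mean plus 3 SD, about 51%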;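 note: 0% = DMSO wells and 100% = benzethonium chloride 70 µM positive control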); details: K562-ABCB6 porphyrin accumulation, 1 h, at 10 µM, stronger effect = higher value
[16] = promoters of myeloid differentiation in arrested cells, primary screen, cell-based, GFP/MAC1 double positive, flow cytometry, validation set (AID 588685;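 active = differentiation response of at least 50%, scaled between solvent and reference control, from cells with both markers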;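 note: compound exposure lasts four days before antibody staining and flow analysis; 0% = DMSO wells and 100% = 5 µM fulvestrant positive control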); details: ER-HoxA9 marrow cells, stronger effect = higher value, normalized: vehicle 0, fulvestrant 100

Sequence of Integrin beta-1 (Homo sapiens) + Integrin alpha-4 (Homo sapiens) (P05556 whole entry, looked up): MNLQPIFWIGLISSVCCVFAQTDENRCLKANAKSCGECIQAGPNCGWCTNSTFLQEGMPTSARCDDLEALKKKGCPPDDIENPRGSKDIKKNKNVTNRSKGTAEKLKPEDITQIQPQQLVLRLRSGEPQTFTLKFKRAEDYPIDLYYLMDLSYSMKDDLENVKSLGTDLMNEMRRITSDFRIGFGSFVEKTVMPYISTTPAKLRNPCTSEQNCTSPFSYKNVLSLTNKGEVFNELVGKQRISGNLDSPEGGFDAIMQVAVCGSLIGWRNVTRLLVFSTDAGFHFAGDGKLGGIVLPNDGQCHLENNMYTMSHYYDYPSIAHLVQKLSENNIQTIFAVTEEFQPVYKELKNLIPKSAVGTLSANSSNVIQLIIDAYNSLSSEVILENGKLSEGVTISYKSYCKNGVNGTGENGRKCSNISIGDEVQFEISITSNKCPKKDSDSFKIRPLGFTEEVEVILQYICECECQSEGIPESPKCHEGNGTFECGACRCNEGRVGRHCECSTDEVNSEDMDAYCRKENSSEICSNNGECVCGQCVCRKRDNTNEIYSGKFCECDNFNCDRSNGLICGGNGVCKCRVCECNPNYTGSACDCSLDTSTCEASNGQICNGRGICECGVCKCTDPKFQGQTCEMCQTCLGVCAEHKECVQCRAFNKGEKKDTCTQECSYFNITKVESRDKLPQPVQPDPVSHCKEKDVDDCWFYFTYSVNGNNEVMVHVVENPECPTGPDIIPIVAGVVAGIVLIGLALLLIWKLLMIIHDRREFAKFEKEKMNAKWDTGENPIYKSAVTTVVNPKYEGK
Sequence of Integrin beta-1 (Homo sapiens) + Integrin alpha-4 (Homo sapiens) (P13612 whole entry, looked up): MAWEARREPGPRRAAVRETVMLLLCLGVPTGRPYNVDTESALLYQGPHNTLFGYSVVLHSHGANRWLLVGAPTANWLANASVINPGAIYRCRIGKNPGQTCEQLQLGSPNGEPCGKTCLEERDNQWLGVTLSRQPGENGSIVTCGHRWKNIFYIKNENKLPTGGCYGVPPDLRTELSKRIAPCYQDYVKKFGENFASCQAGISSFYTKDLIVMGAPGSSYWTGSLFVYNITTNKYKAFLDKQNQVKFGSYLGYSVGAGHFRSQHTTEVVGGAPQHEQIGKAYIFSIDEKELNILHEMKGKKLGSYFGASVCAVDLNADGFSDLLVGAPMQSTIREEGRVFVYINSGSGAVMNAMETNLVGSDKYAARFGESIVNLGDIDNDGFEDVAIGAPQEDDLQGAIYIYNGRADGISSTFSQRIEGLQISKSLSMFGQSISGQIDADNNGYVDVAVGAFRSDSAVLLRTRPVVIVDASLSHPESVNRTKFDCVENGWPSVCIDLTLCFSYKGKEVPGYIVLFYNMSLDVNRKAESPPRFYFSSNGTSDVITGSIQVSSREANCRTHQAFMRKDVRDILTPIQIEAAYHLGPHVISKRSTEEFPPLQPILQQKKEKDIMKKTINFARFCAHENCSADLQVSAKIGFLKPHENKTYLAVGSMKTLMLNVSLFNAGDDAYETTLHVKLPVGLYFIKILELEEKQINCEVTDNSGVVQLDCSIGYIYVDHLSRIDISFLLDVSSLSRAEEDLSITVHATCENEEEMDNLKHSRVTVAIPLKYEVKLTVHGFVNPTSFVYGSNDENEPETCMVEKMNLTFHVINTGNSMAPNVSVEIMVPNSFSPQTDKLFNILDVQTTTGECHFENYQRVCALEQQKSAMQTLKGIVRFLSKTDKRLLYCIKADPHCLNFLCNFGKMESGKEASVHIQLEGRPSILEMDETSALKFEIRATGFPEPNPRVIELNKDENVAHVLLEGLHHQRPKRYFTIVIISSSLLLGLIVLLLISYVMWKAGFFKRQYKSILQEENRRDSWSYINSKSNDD
Sequence of ATP-binding cassette sub-family B member 6 (Homo sapiens) (Q9NP58 whole entry, looked up): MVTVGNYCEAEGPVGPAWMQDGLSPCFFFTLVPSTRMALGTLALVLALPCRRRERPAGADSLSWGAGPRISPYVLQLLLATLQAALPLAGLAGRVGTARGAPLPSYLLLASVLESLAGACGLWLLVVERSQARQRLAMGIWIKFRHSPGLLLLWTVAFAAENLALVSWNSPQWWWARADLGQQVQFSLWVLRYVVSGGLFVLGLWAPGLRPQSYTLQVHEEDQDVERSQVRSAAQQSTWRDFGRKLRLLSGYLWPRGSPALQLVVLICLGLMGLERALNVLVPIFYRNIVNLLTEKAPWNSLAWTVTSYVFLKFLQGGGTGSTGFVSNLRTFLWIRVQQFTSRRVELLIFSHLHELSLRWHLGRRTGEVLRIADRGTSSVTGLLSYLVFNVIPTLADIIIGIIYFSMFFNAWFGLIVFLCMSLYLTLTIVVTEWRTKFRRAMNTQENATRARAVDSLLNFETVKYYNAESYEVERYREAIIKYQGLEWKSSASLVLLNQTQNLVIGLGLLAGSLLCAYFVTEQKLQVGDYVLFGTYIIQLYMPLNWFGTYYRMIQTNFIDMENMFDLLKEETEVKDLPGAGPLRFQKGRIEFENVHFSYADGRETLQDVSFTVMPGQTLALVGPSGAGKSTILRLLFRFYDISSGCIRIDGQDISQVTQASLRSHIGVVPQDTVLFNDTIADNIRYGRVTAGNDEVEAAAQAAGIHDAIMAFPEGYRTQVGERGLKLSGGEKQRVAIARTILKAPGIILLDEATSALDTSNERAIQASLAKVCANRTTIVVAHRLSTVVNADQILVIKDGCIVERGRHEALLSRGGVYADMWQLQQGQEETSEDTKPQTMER
Sequence of Beta-adrenergic receptor kinase 1 (Homo sapiens) (P25098 whole entry, looked up): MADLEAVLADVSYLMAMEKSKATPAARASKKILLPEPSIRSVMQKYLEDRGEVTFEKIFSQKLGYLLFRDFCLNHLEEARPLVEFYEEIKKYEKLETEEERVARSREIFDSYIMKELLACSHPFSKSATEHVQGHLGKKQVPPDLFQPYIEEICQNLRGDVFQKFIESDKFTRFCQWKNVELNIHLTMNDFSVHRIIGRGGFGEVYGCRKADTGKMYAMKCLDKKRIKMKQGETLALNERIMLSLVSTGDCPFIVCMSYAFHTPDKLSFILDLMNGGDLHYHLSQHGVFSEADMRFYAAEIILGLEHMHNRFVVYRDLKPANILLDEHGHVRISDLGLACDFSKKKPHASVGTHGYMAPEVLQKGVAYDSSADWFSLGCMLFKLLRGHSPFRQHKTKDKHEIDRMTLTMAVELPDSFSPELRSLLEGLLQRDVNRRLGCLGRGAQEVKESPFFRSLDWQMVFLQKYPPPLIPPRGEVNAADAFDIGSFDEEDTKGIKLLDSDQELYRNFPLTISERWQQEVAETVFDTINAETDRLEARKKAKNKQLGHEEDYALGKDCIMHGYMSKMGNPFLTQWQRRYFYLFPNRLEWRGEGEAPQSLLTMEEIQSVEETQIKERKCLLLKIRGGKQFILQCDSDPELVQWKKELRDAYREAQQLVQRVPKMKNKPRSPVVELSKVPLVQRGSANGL
Sequence of AP-2 complex subunit beta (Homo sapiens) (P63010 whole entry, looked up, the tested form may be a part, one chain of several): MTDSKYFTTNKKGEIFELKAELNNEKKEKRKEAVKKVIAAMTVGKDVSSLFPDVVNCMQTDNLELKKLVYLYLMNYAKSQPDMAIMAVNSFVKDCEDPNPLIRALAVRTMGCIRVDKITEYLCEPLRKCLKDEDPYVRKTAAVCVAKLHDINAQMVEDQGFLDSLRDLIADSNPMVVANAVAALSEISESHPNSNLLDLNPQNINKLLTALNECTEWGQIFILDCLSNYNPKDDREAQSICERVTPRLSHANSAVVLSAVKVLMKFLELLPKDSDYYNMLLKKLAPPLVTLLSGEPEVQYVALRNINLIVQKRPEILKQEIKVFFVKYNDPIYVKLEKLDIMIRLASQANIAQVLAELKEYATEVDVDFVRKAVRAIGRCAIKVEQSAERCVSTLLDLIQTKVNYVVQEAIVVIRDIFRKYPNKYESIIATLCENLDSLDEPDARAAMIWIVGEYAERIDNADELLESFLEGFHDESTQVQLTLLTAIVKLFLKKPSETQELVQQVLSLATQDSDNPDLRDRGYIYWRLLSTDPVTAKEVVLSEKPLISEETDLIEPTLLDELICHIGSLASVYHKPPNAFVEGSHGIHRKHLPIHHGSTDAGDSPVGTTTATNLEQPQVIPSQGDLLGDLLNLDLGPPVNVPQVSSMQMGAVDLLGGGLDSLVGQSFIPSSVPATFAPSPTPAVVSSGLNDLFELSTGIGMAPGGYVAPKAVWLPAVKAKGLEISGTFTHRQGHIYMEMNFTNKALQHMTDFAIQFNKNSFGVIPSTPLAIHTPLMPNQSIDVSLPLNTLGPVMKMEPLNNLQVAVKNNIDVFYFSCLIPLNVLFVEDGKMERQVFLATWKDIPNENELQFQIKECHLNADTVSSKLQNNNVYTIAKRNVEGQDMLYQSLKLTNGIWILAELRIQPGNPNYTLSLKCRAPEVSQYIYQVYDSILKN
Sequence of Beta-2 adrenergic receptor (Homo sapiens) (P07550 whole entry, looked up): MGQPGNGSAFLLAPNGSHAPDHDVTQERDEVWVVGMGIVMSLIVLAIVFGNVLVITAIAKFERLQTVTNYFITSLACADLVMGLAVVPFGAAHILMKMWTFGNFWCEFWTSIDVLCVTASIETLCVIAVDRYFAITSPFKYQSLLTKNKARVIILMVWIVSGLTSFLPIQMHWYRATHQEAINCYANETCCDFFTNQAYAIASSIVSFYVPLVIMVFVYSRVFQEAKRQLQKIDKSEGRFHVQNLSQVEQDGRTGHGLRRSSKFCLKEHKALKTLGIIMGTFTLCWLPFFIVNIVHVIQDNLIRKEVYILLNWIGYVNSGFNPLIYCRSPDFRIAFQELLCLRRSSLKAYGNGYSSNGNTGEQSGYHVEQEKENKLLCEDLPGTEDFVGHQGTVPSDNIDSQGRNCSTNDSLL

C[C@@H]1C[C@H](Nc2ccccc2)c2ccccc2N1C(=O)c1cccnc1
59.5%: double positive events [6]
inactive: percent of DMSO control GFP [1] 103% | GFP response vs DMSO [2] 103% | percent response of DMSO control [3] 103% | GFP response vs DMSO [4] 98.2% | GFP response, % of DMSO [5] 101% | vesicle binding response [6] 188% | inhibition [7] 3.67% | superoxide response (% of plate) [8] 95.6% | aptamer binding inhibition [9] 4% | response [10] 2.27% | inhibition [11] 19.6% | response [12] -5.05% | binding (% of control) [13] 102% | efflux inhibition (fraction of control) [14] 0.05 | inhibition [15] 0% | differentiation response [16] 29.6%

CN(C)CCN(Cc1ccc(Cl)cc1)c1ccccn1
inactive: percent of DMSO control GFP [1] 107% | GFP response vs DMSO [2] 112% | percent response of DMSO control [3] 114% | GFP response vs DMSO [4] 114% | GFP response, % of DMSO [5] 118% | vesicle binding response [6] 125% | inhibition [7] 0.25% | superoxide response (% of plate) [8] 96% | aptamer binding inhibition [9] -4% | response [10] -7.41% | response [12] -5.25% | binding (% of control) [13] 97.3% | efflux inhibition (fraction of control) [14] 0.37 | inhibition [15] 8% | differentiation response [16] -19.2%
active: inhibition [11] 54.2%
61.2%: double positive events [6]

COc1cc2c(cc1OC)C1(CCCC1)CNC2c1cccc([N+](=O)[O-])c1 (stereo not drawn)
active: response [12] 35.2%
54.7%: double positive events [6]
inactive: percent of DMSO control GFP [1] 99.3% | GFP response vs DMSO [2] 103% | percent response of DMSO control [3] 95.8% | GFP response vs DMSO [4] 109% | GFP response, % of DMSO [5] 92.8% | vesicle binding response [6] 235% | inhibition [7] -57.8% | superoxide response (% of plate) [8] 99.7% | aptamer binding inhibition [9] -2% | response [10] 23.6% | inhibition [11] -2.35% | binding (% of control) [13] 99.1% | efflux inhibition (fraction of control) [14] 0.05 | inhibition [15] 4% | differentiation response [16] -8.8%

CC(=O)OCC(=O)[C@@]1(O)[C@H](C)C[C@H]2[C@@H]3CCC4=CC(=O)C=C[C@]4(C)[C@@]3(F)[C@@H](O)C[C@@]21C
inactive: percent of DMSO control GFP [1] 97.2% | GFP response vs DMSO [2] 119% | percent response of DMSO control [3] 107% | GFP response vs DMSO [4] 80.9% | GFP response, % of DMSO [5] 91.7% | vesicle binding response [6] 192% | inhibition [7] 12.3% | superoxide response (% of plate) [8] 108% | aptamer binding inhibition [9] -2% | response [10] -2.19% | inhibition [11] -11.7% | response [12] 2.51% | binding (% of control) [13] 99.4% | efflux inhibition (fraction of control) [14] -0.35 | inhibition [15] 9% | differentiation response [16] -3.28%
59.3%: double positive events [6]

Cc1ccccc1NC(=O)C1(C)Cc2ccccc2C(=O)O1 (stereo not drawn)
inactive: percent of DMSO control GFP [1] 100% | GFP response vs DMSO [2] 103% | percent response of DMSO control [3] 92.9% | GFP response vs DMSO [4] 131% | GFP response, % of DMSO [5] 101% | vesicle binding response [6] 161% | inhibition [7] 10.5% | superoxide response (% of plate) [8] 96.3% | aptamer binding inhibition [9] 1% | response [10] -11% | inhibition [11] 29.5% | response [12] -1.4% | binding (% of control) [13] 101% | efflux inhibition (fraction of control) [14] -0.28 | inhibition [15] -4% | differentiation response [16] 18.4%
61.4%: double positive events [6]

CC(=O)O[C@H]1C[C@@]2(C)[C@@H](C[C@@H](O)[C@H]3[C@@]4(C)CC[C@@H](O)[C@@H](C)C4CC[C@@]32C)/C1=C(\CCC=C(C)C)C(=O)O (stereo partly drawn)
inactive: percent of DMSO control GFP [1] 102% | GFP response vs DMSO [2] 107% | percent response of DMSO control [3] 104% | GFP response vs DMSO [4] 106% | GFP response, % of DMSO [5] 115% | vesicle binding response [6] 177% | inhibition [7] 11.7% | superoxide response (% of plate) [8] 116% | aptamer binding inhibition [9] -1% | response [10] -16.8% | inhibition [11] -14.5% | response [12] -3.26% | binding (% of control) [13] 100% | efflux inhibition (fraction of control) [14] 0.17 | inhibition [15] 3% | differentiation response [16] -9.91%
63.4%: double positive events [6]

COc1ccc(C(C)=O)c2c1OCCO2
inactive: percent of DMSO control GFP [1] 100% | GFP response vs DMSO [2] 94.1% | percent response of DMSO control [3] 91.9% | GFP response vs DMSO [4] 88.7% | GFP response, % of DMSO [5] 97.2% | vesicle binding response [6] 891% | inhibition [7] -2.53% | superoxide response (% of plate) [8] 97.6% | aptamer binding inhibition [9] 1% | response [10] 3.38% | inhibition [11] 14.1% | response [12] 0.17% | binding (% of control) [13] 99.5% | efflux inhibition (fraction of control) [14] -0.07 | inhibition [15] 11% | differentiation response [16] -1.71%
65.9%: double positive events [6]

NC(=O)c1ncn([C@@H]2O[C@H](CO)[C@@H](O)[C@H]2O)c1O
inactive: percent of DMSO control GFP [1] 101% | GFP response vs DMSO [2] 103% | percent response of DMSO control [3] 96.7% | GFP response vs DMSO [4] 108% | GFP response, % of DMSO [5] 98% | vesicle binding response [6] 164% | inhibition [7] -16.8% | superoxide response (% of plate) [8] 109% | aptamer binding inhibition [9] 1% | response [10] 3.75% | inhibition [11] -16.1% | response [12] -4.18% | binding (% of control) [13] 98.7% | efflux inhibition (fraction of control) [14] -0.21 | inhibition [15] 3% | differentiation response [16] -15.2%
55.9%: double positive events [6]

O=C(O)Cc1ccc(O)c(F)c1
61.7%: double positive events [6]
inactive: percent of DMSO control GFP [1] 91.5% | GFP response vs DMSO [2] 135% | percent response of DMSO control [3] 101% | GFP response vs DMSO [4] 80.9% | GFP response, % of DMSO [5] 91% | vesicle binding response [6] 175% | inhibition [7] -9.06% | superoxide response (% of plate) [8] 111% | aptamer binding inhibition [9] 4% | response [10] -7.58% | inhibition [11] 5.41% | response [12] 1.04% | binding (% of control) [13] 100% | efflux inhibition (fraction of control) [14] 0.19 | inhibition [15] 10% | differentiation response [16] -4.09%
